The nature of assay [1]: qHTS assay to identify small molecule antagonists of the estrogen related receptor (ERR) signaling pathway from Tox21 library - cell viability counter screen (AID 1224834). Note: nearly all actives have a fitted effect of over 30% in size. Note: potency is the fitted concentration of half-maximal effect. In short, it runs like this:
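CellTiter-Fluor fluorescence measured; ERR cells; 17.5 h compound incubation at 37 C; 30 min reagent step.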
A general note: qHTS replaces the single test concentration by a dilution series.

Assay [2] addresses Luciferin 4-monooxygenase (Photinus pyralis) (UniProt P08659). As to the kind of experiment: qHTS assay to identify small molecule inhibitors of firefly luciferase (AID 1224835). Note: nearly all actives have a fitted effect of over 25% in size. Note: potency is the fitted concentration of half-maximal effect. In short, it runs like this: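 Quantitative HTS format; KM concentrations of both substrates. Purified P. pyralis FLuc activity quantified from luminescence images.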
Assay [3] can be described thus: qHTS assay to identify small molecule agonists of the constitutive androstane receptor (CAR) signaling pathway - cell viability counter screen (AID 1224836). Note: nearly all actives have a fitted effect of over 45% in size. Note: potency is the fitted concentration of half-maximal effect. Put shortly: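 23 h treatment, 37 C, 5% CO2. Cell line: HepG2 stably expressing hCAR with a CYP2B6-2.2kb construct. Co-treatment: PK11195, 0.75 uM final. Read-out: CellTiter-Fluor fluorescence intensity.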
Assay [4] in a line: qHTS assay to identify small molecule antagonists of the constitutive androstane receptor (CAR) signaling pathway - cell viability counter screen (AID 1224837). Note: nearly all actives have a fitted effect of over 45% in size. Note: potency is the fitted concentration of half-maximal effect. Put shortly:
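Using CellTiter-Fluor, viability is scored in HepG2 cells stably carrying hCAR and a 2.2kb CYP2B6 reporter after 23 hr compound exposure across 15 concentrations, with CITCO present at 50 nM.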

For assay [5], the target named is Nuclear receptor subfamily 1 group I member 3 (Homo sapiens) (UniProt Q14994). Nature of the assay: qHTS assay to identify small molecule antagonists of the constitutive androstane receptor (CAR) signaling pathway (AID 1224838).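 Note: HepG2 cells stably expressing hCAR with CYP2B6 luciferase reporter stimulated by CITCO; nearly all actives have a fitted effect of over 40% in size.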 In short, it runs like this:
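Reporter luminescence was quantified after 24 h exposure of hCAR/CYP2B6-2.2kb double-stable HepG2 cells to compounds at 15 concentrations in the presence of 50 nM CITCO final.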

For assay [6] the target is unchanged. Nature of the assay: qHTS assay to identify small molecule agonists of the constitutive androstane receptor (CAR) signaling pathway (AID 1224839). Note: nearly all actives have a fitted effect of over 15% in size. Note: potency is the fitted concentration of half-maximal effect. In short, it runs like this:
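Compounds tested at 15 concentrations on HepG2 cells stably harbouring hCAR and CYP2B6-2.2kb reporter constructs, co-treated with PK11195 (0.75 uM final), 24 h at 37 C; luminescent reporter signal quantified.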

Assay [7] can be described thus: qHTS assay to identify small molecule antagonists of the estrogen related receptor signaling pathway with the pleiotropic PPARgamma coactivator (PGC) from Tox21 10K library - cell viability counter screen (AID 1224840; active = well fitted cell-killing curve with a large enough effect in the repeat runs, not every such curve was filed as active; note: nearly all actives have a fitted effect of over 40% in size; note: potency is the fitted concentration of half-maximal effect). In short, it runs like this: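 Here the PGC/ERR cells serve as a cytotoxicity control: they are exposed to compounds for 17.5 hours at 37 C, and live-cell signal is quantified using CellTiter-Fluor fluorescence.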

A short description of assay [8]: qHTS assay to identify small molecule antagonists of the estrogen related receptor signaling pathway with the pleiotropic PPARgamma coactivator (PGC) from Tox21 10K library (AID 1224841; call rule not given here; note: series mostly up to about 92 µM; actives are mostly falling curves and most rising ones were filed inactive; nearly all actives have a fitted effect of over 50% in size). Put shortly:
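Each well held 2,000 PGC/ERR cells, pre-incubated six hours (37 C, 5% CO2). Test substances in DMSO were added by pin tool and left for 18 h at 37 C before luciferase detection by One-Glo.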

The nature of assay [9]: qHTS assay to identify small molecule agonists of the estrogen related receptor signaling pathway with the pleiotropic PPARgamma coactivator (PGC) from Tox21 10K library (AID 1224842). Note: nearly all actives have a fitted effect of over 15% in size. In short, it runs like this:
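PGC/ERR reporter cells (NTP line) were seeded 2,000 per well, rested 6 h at 37 C/5% CO2, then pin-dosed with compounds in DMSO for 18 h at 37 C; luciferase read by One-Glo luminescence after 30 min at room temperature.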

Assay [10] has as its target Thyrotropin receptor (Homo sapiens) (UniProt P16473). Nature of the assay: qHTS assay to identify small molecule agonists of the thyroid stimulating hormone receptor (TSHR) signaling pathway (AID 1224843; calls by dose curve; note: nearly all actives have a fitted effect of over 45% in size). Put shortly: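 TSHR-expressing HEK293 cells (800 per well) were exposed to compounds for 30 min at room temperature. cAMP was then detected by HTRF competition with cAMP-d2 and anti-cAMP cryptate, read after 1 h at room temperature. Fifteen concentrations, triplicate.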

Results on 24 compounds are retold here after PubChem BioAssay (Tox21).

The structures appear in SMILES notation. Results filed as inconclusive are left out. A number with no mark means an inactive call. Activity calls are given as the source filed them. Unless noted, calls come from the whole dose curve; as a rule, active = well fitted curve in the direction sought with a large enough effect in the repeat runs; inconclusive = weak or mixed curves; inactive = no such curve, though single readings can be large; an effect the other way counts as inactive or inconclusive.

Sequence of Luciferin 4-monooxygenase (Photinus pyralis) (P08659 whole entry, looked up): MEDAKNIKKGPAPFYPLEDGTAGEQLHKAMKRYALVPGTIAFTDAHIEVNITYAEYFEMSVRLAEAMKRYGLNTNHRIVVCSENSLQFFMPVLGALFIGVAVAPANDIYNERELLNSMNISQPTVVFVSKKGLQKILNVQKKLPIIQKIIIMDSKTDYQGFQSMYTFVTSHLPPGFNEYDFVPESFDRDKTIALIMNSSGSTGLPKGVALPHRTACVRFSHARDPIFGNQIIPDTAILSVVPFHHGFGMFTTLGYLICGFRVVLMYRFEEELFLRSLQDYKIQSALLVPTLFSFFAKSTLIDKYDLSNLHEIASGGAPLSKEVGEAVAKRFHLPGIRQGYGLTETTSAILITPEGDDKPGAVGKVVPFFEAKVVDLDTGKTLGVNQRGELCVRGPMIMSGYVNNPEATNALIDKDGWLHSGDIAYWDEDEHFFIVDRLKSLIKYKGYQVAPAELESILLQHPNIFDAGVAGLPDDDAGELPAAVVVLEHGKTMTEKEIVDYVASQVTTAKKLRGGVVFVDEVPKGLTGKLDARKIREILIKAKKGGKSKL
Sequence of Thyrotropin receptor (Homo sapiens) (P16473 whole entry, looked up): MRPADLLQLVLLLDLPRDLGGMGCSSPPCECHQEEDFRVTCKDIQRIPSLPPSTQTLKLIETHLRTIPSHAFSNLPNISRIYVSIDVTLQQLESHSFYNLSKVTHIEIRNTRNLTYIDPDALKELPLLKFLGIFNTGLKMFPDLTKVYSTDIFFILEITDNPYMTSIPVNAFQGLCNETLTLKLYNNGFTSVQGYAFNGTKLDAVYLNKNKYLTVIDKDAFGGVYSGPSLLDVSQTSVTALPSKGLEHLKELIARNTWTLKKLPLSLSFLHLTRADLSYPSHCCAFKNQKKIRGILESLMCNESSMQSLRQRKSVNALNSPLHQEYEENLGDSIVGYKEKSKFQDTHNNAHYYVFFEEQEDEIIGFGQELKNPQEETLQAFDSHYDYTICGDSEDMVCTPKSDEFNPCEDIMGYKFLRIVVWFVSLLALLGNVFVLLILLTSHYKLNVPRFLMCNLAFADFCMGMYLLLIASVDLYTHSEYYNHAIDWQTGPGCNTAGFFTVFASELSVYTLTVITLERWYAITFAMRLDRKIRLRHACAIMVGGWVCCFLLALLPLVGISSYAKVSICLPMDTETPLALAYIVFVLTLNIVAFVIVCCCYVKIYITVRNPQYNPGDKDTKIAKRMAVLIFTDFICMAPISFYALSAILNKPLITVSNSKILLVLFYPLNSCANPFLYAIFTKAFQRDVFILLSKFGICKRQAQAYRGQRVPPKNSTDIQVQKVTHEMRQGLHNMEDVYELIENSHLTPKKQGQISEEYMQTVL
Sequence of Nuclear receptor subfamily 1 group I member 3 (Homo sapiens) (Q14994 whole entry, looked up): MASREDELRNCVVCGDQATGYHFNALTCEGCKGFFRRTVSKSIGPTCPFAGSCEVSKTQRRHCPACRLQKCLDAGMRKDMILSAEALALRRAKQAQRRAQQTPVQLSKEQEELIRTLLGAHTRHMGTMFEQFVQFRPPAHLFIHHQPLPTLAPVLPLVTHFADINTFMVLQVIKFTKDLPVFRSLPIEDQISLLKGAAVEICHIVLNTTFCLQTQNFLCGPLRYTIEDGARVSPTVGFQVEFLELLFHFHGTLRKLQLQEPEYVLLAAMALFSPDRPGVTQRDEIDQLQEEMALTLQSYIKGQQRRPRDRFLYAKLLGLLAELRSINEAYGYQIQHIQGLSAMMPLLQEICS

As for `CCOC(=O)C(=O)CCc1ccccc1`, the Potency entry in assay [1], in assay [2], in assay [3], in [4], in [5] and in assay [6] was “inactive” in each case. Moreover, in assay [7], the Potency result was “inactive”.

`CC(C)(CO)[N+](=O)[O-]`: the Potency entry in assay [1], in assay [2], in [3], in [4], in assay [5] and in [6] was “inactive” each time. The Potency entry in [7] is “inactive”.

Turning to `C=C1[C@H]2CC[C@@H]3[C@H]2C(C)(C)CCC[C@]13C`, the Potency result in [1], in assay [2], in assay [3], in assay [4], in assay [5] and in assay [6] was “inactive” throughout. Moreover, in [7], the Potency entry is “inactive”.

`O=C1CCC(=O)O1`: the Potency entry in assay [1], in [2], in assay [3], in assay [4], in assay [5] and in assay [6] was “inactive” throughout. The Potency result in assay [7] and in assay [8] was “inactive” throughout.

On to `COc1cc2nc(Cl)nc(N)c2cc1OC`, for which the Potency entry in assay [1], in assay [2], in [3], in [4], in assay [5] and in assay [6] was “inactive” in each case. The Potency result in [7] was “inactive”.

Turning to `CC1=CC=C(C(C)C)CC1`, the Potency result in assay [1], in assay [2], in assay [3], in assay [4], in assay [5] and in assay [6] was “inactive” each time. Besides, the Potency entry in assay [7] was “inactive”.

With `CCCCCCCCCc1ccc(OCCOCCO)cc1`, the Potency was 10.2 µM (active) in assay [1], 6.44 µM (active) in [3], 5.74 µM (active) in [4] and 10.2 µM (active) in assay [7]. Also, the Potency entry in assay [2], in assay [5] and in assay [6] was “inactive” in each case.

Consider `CN1Cc2cc(C(=O)N3CCC(C4CCNCC4)CC3)ccc2NC(CC(=O)O)C1=O` (stereo not drawn), for which the Potency entry in [1], in assay [2], in assay [3], in assay [4], in assay [5] and in [6] was “inactive” throughout. The Potency entry in assay [7], in assay [8], in [9] and in assay [10] was “inactive” in each case.

Turning to `C[Si](C)(CCCN)O[Si](C)(C)CCCN`, the Potency entry in assay [1], in [2], in [3], in [4], in assay [5] and in [6] was “inactive” in each case. For the same compound, the Potency result in assay [7], in assay [8], in assay [9] and in assay [10] was “inactive” in each case.

In the case of `CCC(C)(C)CC`, the Potency entry in assay [1], in assay [2], in [3], in [4], in assay [5] and in assay [6] was “inactive” each time. For the same compound, the Potency result in [7] was “inactive”.

Consider `CCN(CC)CCNC(=O)c1cc(Br)c(N)cc1OC`, for which the Potency entry in assay [1], in assay [2], in assay [3], in assay [4], in assay [5] and in [6] was “inactive” throughout. The Potency entry in [7], in assay [9] and in assay [10] was “inactive” throughout.

`C#CCN(C)CCCOc1ccc(Cl)cc1Cl`: the Potency entry in assay [1], in assay [3], in assay [4], in assay [5] and in assay [7] was “inactive” each time. Also, the Potency is 15.5 µM (active) in assay [2] and 26.6 µM (active) in assay [6].

As to `CCC(=O)O[C@]1(C(=O)CCl)[C@@H](C)C[C@H]2[C@@H]3CCC4=CC(=O)C=C[C@]4(C)[C@@]3(F)[C@@H](O)C[C@@]21C`, the Potency entry in assay [1], in assay [2], in [3], in assay [4], in assay [5] and in [6] was “inactive” in each case. Moreover, the Potency entry in assay [7], in [8], in assay [9] and in [10] was “inactive” in each case.

Take `O=C(O)c1ccc(S(=O)(=O)O)cc1C(=O)O`: the Potency result in [1], in [2], in [3], in [4], in assay [5] and in assay [6] was “inactive” in each case. Also, the Potency result in assay [7], in assay [9] and in assay [10] was “inactive” each time.

Take `CCCCCCCCCCO[C@@H]1O[C@H](CO)[C@@H](O)[C@H](O)[C@H]1O`: the Potency result in assay [1], in assay [2], in assay [3], in assay [4], in [5] and in [6] was “inactive” each time. For the same compound, the Potency entry in assay [7] was “inactive”.

Turning to `CCCCC(CC)COC(=O)CCCCCCCCC(=O)OCC(CC)CCCC` (stereo not drawn), the Potency entry in assay [1], in [2], in [3], in assay [4], in [5] and in [6] was “inactive” each time. Moreover, the Potency result in assay [7], in assay [9] and in assay [10] was “inactive” in each case.

`OC[C@H]1O[C@@H](OCCc2ccc(O)cc2)[C@H](O)[C@@H](O)[C@@H]1O`: the Potency result in assay [1], in assay [2], in assay [3], in assay [4], in assay [5] and in assay [6] was “inactive” each time. Further, the Potency entry in assay [7] and in assay [8] was “inactive” in each case.

Turning to `C[C@H]1C[C@H]2[C@@H]3CCC4=CC(=O)C=C[C@]4(C)[C@@]3(Cl)[C@@H](O)C[C@]2(C)[C@@]1(O)C(=O)CO`, the Potency result in [1], in [2], in assay [3], in assay [4], in [5] and in [6] was “inactive” throughout. The Potency entry in [7], in assay [9] and in assay [10] was “inactive” in each case.

Turning to `CN(Cc1ccc(C(C)(C)C)cc1)Cc1cccc2ccccc12`, the Potency result in assay [1], in assay [2], in assay [3], in assay [4], in assay [5] and in assay [6] was “inactive” in each case. Also, the Potency entry in assay [7] was “inactive”.

Consider `CCOC(=O)C(O)c1ccccc1` (stereo not drawn), for which the Potency result in [1], in assay [2], in [3], in [4], in assay [5] and in assay [6] was “inactive” in each case. Moreover, the Potency entry in assay [7], in assay [8], in assay [9] and in [10] was “inactive” throughout.

Consider `CCCn1cnc2c1c(=O)n(CCCCC(C)=O)c(=O)n2C`, for which the Potency result in [1], in assay [2], in assay [3], in assay [4], in assay [5] and in assay [6] was “inactive” each time. The Potency result in assay [7], in [8], in assay [9] and in assay [10] was “inactive” each time.

`c1cc(CCCc2ccncc2)ccn1`: the Potency result in assay [1], in assay [2], in assay [3], in [4], in [5] and in assay [6] was “inactive” throughout. Further, the Potency entry in assay [7], in [9] and in assay [10] was “inactive” each time.

As to `CC(C)(COC(=O)c1ccccc1)COC(=O)c1ccccc1`, the Potency entry in [1], in assay [2], in assay [3], in assay [4], in assay [5] and in assay [6] was “inactive” throughout. Also, the Potency result in assay [7] is “inactive”.

As to `Nc1cccc(S(=O)(=O)c2cccc(N)c2)c1`, the Potency entry in [1], in assay [2], in assay [3], in assay [4], in [5] and in assay [6] was “inactive” in each case. Moreover, the Potency result in assay [7], in assay [8], in [9] and in [10] was “inactive” throughout.
